For test [1], the target named is Interleukin-1 receptor-associated kinase 1 (Homo sapiens) (UniProt P51617). To be noted: at 10 µM.
Test [2] addresses T1, Interleukin-1 receptor-associated kinase 4 (Homo sapiens) (UniProt Q9NWZ3).
T1 sequence (whole entry): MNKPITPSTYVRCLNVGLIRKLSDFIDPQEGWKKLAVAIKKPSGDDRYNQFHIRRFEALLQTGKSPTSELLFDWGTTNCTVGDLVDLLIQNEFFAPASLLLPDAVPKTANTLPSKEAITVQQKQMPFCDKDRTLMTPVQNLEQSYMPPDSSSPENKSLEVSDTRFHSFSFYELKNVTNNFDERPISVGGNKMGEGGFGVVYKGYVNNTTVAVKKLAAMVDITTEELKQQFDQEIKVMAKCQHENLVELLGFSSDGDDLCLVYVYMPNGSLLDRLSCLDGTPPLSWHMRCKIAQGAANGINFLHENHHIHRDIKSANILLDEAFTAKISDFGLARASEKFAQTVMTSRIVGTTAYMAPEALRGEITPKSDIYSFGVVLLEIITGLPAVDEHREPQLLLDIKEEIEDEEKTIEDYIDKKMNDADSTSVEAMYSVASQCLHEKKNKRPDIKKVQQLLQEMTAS
To be noted: at 1 µM.

Test [3] addresses T1, Interleukin-1 receptor-associated kinase 4 (Homo sapiens). To be noted: at 10 µM.
The target in test [4] is Insulin receptor-related protein (Homo sapiens) (UniProt P14616). To be noted: at 1 µM.
The target is the same in test [5]. To be noted: at 10 µM.
Test [6] has as its target Tyrosine-protein kinase JAK2 (Homo sapiens) (UniProt O60674). To be noted: at 1 µM.
For test [7] the target is unchanged. To be noted: at 10 µM.
In test [8] the target is T2, Tyrosine-protein kinase JAK3 (Homo sapiens) (UniProt P52333).
T2 sequence (whole entry): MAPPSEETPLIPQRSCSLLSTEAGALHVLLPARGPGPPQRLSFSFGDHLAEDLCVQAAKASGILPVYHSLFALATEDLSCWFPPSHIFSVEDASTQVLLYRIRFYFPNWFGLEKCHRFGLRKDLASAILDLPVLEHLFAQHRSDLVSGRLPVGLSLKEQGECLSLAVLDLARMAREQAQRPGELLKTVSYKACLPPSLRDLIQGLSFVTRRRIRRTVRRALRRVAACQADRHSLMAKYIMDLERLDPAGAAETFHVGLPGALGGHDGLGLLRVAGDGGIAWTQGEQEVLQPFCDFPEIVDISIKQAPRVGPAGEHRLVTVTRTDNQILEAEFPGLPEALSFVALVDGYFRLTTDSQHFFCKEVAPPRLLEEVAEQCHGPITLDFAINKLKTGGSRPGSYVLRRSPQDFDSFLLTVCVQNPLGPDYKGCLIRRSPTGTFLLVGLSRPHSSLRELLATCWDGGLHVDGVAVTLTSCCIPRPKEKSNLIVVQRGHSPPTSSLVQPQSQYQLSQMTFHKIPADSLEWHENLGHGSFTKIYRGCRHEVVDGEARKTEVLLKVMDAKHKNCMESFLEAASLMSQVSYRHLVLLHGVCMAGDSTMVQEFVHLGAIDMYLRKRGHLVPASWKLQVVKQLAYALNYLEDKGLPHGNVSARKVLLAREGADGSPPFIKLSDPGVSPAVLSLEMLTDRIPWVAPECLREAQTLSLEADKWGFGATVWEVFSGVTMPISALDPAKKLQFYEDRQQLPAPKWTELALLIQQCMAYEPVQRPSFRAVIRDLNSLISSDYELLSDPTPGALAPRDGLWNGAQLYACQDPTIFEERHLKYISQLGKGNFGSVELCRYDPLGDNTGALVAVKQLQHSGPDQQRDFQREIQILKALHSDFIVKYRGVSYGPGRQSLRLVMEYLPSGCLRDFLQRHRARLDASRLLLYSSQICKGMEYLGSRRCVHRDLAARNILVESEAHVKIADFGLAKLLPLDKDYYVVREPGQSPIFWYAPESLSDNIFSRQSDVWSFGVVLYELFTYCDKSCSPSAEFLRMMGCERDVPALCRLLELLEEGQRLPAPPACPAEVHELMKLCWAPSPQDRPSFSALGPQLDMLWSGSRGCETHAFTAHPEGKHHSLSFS
To be noted: at 1 µM.

Test [9] addresses T2, Tyrosine-protein kinase JAK3 (Homo sapiens). To be noted: at 10 µM.
In test [10] the target is Mitogen-activated protein kinase 8 (Homo sapiens) (UniProt P45983). To be noted: at 1 µM.
Test [11] addresses Mitogen-activated protein kinase 10 (Homo sapiens) (UniProt P53779). To be noted: at 1 µM.
The target of test [12] is T3, Tyrosine-protein kinase ITK/TSK (Homo sapiens) (UniProt Q08881).
T3 sequence (whole entry): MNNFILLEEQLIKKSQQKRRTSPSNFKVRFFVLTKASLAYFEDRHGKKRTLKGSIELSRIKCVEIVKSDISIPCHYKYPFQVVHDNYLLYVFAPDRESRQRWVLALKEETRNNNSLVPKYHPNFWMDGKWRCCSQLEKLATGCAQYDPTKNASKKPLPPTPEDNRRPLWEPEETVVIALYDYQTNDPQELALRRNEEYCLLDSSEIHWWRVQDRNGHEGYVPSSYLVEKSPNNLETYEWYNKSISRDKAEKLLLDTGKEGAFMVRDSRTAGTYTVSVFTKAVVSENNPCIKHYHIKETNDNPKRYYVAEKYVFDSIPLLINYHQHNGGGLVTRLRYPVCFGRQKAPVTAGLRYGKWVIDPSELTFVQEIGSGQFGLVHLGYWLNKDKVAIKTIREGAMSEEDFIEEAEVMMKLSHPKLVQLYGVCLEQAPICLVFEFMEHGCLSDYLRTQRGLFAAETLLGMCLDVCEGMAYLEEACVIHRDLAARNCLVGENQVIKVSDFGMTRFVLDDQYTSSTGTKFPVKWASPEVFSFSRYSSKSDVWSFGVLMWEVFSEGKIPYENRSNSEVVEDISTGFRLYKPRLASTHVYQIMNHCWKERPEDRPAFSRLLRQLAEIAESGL
To be noted: at 10 µM.

Test [13] deals with Mitogen-activated protein kinase 9 (Homo sapiens) (UniProt P45984). To be noted: at 10 µM.
Test [14] concerns the target Interleukin-1 receptor-associated kinase 1 (Homo sapiens) (UniProt P51617). To be noted: at 1 µM.
For test [15], the target named is Mitogen-activated protein kinase 9 (Homo sapiens) (UniProt P45984). To be noted: at 1 µM.
Test [16] addresses T3, Tyrosine-protein kinase ITK/TSK (Homo sapiens). To be noted: at 1 µM.
For test [17], the target named is Mitogen-activated protein kinase 8 (Homo sapiens) (UniProt P45983). To be noted: at 10 µM.

Molecules are shown by their SMILES.

Chain of Mitogen-activated protein kinase 10 (Homo sapiens) (P53779 whole entry): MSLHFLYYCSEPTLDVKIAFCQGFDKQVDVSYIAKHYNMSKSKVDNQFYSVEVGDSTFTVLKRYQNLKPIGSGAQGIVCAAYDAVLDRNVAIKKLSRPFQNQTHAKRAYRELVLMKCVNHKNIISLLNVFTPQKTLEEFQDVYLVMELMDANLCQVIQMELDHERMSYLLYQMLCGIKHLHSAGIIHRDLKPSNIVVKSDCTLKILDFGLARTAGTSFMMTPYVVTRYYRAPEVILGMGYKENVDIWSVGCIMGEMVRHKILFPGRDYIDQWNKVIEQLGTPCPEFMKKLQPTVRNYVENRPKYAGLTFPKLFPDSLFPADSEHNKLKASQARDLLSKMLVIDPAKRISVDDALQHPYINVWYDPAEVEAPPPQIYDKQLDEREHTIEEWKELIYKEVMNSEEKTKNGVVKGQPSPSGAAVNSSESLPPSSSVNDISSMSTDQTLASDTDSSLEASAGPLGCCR
Chain of Interleukin-1 receptor-associated kinase 1 (Homo sapiens) (P51617 whole entry, looked up): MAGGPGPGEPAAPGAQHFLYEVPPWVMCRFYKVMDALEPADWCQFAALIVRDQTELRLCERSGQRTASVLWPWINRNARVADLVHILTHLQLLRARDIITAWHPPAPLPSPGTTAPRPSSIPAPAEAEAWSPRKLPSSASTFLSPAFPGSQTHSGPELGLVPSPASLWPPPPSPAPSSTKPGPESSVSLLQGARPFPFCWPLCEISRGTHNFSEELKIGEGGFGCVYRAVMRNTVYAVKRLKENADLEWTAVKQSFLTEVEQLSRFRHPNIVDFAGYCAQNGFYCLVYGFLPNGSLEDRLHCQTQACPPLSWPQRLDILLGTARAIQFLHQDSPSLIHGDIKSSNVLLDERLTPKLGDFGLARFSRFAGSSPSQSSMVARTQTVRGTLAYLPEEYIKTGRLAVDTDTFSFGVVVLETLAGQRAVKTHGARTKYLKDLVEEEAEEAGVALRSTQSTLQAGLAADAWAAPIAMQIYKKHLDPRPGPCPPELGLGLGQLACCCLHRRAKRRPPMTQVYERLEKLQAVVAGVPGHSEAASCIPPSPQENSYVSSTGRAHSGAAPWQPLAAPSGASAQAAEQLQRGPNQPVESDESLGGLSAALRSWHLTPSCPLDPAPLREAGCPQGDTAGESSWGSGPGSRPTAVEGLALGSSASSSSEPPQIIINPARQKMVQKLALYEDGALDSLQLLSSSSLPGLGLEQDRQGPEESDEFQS
Chain of Mitogen-activated protein kinase 9 (Homo sapiens) (P45984 whole entry, looked up): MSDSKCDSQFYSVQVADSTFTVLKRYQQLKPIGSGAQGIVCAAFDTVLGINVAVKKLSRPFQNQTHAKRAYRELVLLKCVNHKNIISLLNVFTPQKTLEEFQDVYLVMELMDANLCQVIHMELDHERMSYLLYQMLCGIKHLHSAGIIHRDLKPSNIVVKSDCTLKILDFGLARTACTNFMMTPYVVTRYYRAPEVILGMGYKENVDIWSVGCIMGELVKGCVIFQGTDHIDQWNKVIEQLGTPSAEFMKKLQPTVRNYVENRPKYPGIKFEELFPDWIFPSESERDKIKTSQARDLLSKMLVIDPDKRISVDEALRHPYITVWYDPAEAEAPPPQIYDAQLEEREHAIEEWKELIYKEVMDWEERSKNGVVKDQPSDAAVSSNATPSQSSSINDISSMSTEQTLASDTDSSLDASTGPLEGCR
Chain of Mitogen-activated protein kinase 8 (Homo sapiens) (P45983 whole entry): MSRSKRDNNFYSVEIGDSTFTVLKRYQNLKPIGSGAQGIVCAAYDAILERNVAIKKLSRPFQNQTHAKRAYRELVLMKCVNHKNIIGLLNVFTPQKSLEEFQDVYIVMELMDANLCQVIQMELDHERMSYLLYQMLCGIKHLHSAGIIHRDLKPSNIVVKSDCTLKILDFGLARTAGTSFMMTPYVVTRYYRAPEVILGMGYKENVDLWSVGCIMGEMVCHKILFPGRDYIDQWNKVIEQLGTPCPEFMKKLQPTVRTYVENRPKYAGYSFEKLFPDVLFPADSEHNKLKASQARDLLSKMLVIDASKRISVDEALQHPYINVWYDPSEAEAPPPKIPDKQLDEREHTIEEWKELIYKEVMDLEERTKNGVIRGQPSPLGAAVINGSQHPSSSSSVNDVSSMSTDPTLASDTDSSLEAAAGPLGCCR
Chain of Tyrosine-protein kinase JAK2 (Homo sapiens) (O60674 whole entry): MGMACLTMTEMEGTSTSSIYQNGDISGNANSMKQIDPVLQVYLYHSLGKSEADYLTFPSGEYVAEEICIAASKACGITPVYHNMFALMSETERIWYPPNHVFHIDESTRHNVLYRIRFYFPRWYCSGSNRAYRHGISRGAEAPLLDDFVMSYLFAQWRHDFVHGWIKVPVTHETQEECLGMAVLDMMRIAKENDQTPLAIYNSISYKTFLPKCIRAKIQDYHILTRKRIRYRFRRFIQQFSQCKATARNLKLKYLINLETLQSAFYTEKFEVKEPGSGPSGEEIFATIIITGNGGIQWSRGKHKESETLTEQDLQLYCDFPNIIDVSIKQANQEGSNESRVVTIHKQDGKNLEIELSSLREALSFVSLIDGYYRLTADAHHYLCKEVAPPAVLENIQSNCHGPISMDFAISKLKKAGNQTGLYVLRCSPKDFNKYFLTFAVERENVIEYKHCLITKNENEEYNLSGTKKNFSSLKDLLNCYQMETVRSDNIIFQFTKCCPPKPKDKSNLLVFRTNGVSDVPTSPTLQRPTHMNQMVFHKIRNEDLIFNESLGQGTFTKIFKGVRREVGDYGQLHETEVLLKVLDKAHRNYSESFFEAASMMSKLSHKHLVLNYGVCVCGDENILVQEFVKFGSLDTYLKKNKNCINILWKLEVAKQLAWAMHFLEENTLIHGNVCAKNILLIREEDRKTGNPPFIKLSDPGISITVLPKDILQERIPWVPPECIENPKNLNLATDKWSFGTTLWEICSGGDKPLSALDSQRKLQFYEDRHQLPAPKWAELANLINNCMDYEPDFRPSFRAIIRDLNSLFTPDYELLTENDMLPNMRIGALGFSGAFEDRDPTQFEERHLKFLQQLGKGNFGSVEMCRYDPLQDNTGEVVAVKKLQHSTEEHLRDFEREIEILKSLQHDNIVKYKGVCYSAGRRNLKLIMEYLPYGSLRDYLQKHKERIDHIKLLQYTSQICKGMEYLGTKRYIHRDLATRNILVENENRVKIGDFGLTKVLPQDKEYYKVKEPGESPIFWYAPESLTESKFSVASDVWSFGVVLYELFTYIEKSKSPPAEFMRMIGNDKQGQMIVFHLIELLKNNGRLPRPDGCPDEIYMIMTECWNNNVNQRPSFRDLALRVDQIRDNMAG
Chain of Insulin receptor-related protein (Homo sapiens) (P14616 27-742 limits assumed): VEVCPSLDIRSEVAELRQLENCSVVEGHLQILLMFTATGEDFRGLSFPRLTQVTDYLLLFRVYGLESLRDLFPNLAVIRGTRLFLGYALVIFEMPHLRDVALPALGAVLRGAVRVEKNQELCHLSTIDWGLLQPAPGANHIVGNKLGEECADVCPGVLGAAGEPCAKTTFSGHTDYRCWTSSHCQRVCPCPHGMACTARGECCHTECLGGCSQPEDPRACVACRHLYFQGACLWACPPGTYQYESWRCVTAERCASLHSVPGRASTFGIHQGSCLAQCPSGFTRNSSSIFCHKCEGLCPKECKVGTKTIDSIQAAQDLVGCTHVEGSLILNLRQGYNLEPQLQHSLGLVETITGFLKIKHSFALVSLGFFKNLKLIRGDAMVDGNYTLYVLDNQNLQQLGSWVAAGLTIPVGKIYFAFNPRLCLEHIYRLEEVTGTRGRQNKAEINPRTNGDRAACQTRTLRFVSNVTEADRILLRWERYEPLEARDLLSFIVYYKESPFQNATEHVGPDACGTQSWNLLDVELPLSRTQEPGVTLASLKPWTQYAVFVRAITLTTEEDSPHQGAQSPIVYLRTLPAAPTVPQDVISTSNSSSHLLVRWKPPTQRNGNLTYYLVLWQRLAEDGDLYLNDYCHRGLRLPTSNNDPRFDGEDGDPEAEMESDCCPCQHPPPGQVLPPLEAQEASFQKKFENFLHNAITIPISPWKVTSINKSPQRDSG
Chain of Insulin receptor-related protein (Homo sapiens) (P14616 747-1297 limits assumed): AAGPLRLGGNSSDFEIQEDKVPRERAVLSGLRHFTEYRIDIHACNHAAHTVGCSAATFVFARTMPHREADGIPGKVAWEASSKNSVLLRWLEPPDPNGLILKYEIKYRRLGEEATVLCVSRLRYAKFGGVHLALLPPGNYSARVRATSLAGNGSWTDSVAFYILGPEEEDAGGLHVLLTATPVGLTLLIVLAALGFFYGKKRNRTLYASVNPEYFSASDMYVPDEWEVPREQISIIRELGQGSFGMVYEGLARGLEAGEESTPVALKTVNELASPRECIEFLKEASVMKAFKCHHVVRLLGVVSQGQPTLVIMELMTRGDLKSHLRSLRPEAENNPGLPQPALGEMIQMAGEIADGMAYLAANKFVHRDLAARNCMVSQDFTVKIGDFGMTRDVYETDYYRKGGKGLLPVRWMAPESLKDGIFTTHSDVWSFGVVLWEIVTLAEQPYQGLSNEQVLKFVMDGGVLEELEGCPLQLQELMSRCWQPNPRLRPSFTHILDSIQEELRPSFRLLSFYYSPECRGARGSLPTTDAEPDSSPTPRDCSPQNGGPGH

Take `O=C(c1ccccc1)c1ccc(N2CCOCC2)cc1O`: the residual activity in test [1] is 89%; in [2] it was 117%; in test [3], 93%; in [4], 131%; in test [5] it was 75%; in test [6] it was 92%. Also, the residual activity turned out to be 99% in test [7]; 91% in [8]; 82% in [9]; 116% in [10]; 83% in test [11].
As to `O=S(=O)(NCCNC/C=C/c1ccc(Br)cc1)c1cccc2cnccc12`, the values for the residual activity in [1] and in test [12] were 75% and 100%, respectively.
Regarding `O=C1Nc2ccccc2/C1=C\c1c(Cl)[nH]c2ccccc12`, the residual activity worked out at 69% in [3], 85% in test [9], 76% in test [13] and 83% in [11].
For the compound `Cc1cc(C)c(/C=C2\C(=O)Nc3ccccc32)[nH]1`, the residual activity in test [14] is 76%; in [1], 75%; in test [2] it was 39%; in [3] it was 13%; in test [4], 65%; in test [5] it was 3%. Moreover, the residual activity in test [15] came out at 102%; in test [13], 101%.
Regarding `CCCCc1c(-c2ccc(O)cc2)[nH]c2nccnc12`, the residual activity was 52% in test [14]; 53% in test [1]; 71% in test [2]; 26% in test [3]; 93% in test [16]; 38% in test [12]. Besides, the residual activity in test [6] was 62%; in [7], 63%; in [8], 80%; in [9], 26%; in [15] it was 97%; in test [13], 98%. In addition, in [11], the residual activity turned out to be 56%.
Take `c1ccc(-c2cnc(Nc3ccc(OCCN4CCCC4)cc3)s2)cc1`: the residual activity in test [1] is 42%; in test [2], 124%; in [3], 80%; in test [4], 135%; in test [5] it was 65%; in test [16], 81%. Moreover, the residual activity came out at 30% in test [12]; 111% in test [6]; 105% in test [7]; 112% in test [10]; 70% in test [17]; 80% in test [11].
Take `COc1cc2c(cc1OC)-c1n[nH]c(Nc3cccc(F)c3)c1C2`: the residual activity in test [14] came out at 73%; in test [1] it was 68%; in [2], 76%; in [3] it was 34%; in test [4], 99%; in test [12] it was 41%. For the same compound, the residual activity in [7] amounted to 108%; in test [9], 114%; in [15] it was 101%; in test [13], 69%; in [11] it was 53%.
In the case of `O=C1NC(=O)C(c2cn(CCCn3ccnc3)c3ccccc23)=C1Nc1ccccc1`, the residual activity in [14] came to 81%; in test [1], 76%; in [2], 45%; in [3], 32%; in test [4] it was 135%; in [5] it was 65%. The residual activity in test [6] was found to be 103%; in [7], 39%; in test [8], 15%; in test [9] it was 2%; in [10], 109%; in [17] it was 79%. Moreover, the residual activity in [15] was determined as 110%; in test [13], 80%.
Consider `COc1ccc(CNC(=O)Nc2ncc([N+](=O)[O-])s2)cc1`, for which the residual activity in [1] was 103%; in [2], 72%; in test [3] it was 78%; in [11], 65%.
For `CCN1/C(=C/C(C)=O)Sc2ccc(OC)cc21`, in test [11], the residual activity came to 65%.
`Nc1n[nH]c2nc3ccccc3nc12`: the residual activity in [14] stood at 98%; in test [1], 98%; in test [2], 93%; in [3], 67%; in [4], 122%; in test [5], 86%. For the same compound, the residual activity came out at 98% in [6]; 91% in test [7]; 100% in [15]; 84% in [13]; 80% in test [11].

These data come from ChEMBL document CHEMBL2218924, “A broad activity screen in support of a chemogenomic map for kinase signalling research and drug discovery” (Biochem J, 2013).
